PubChem BioAssay AID588855 (National Center for Advancing Translational Sciences (NCATS), 2011)
Out of some 410,000 compounds screened, about 5,000 (1.2%) were called active. About 13% were inconclusive and are not listed. What follows is part of a selection rich in actives, with near analogues and random picks from the rest. Unmarked numbers belong to inactive results. Calls come from the whole dose curve; as a rule, active = well fitted inhibition curve with a large enough effect; inconclusive = small, poorly fitted or top-dose-only effect; inactive = no such curve, though single readings can be large or run the other way.

Test: qHTS for Inhibitors of TGF-b; note: nearly all actives have a fitted effect of over 65% in size
Conditions: HepG2 CAGA-GFP TGF-b/SMAD3 reporter, GFP fluorescence, 18 h, TGF-beta stimulated, 500 pg/mL final; series mostly up to 46.1 µM; activity, negative = inhibition: at the top concentration
Method in brief: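 HEPG2 CAGA-GFP cells (1000/well, DMEM with 1% FBS) were pre-incubated 2 h at 37 degrees C, given compound by pin tool, then stimulated with TGF-beta at 500 pg/mL final for 18 h before per-cell GFP fluorescence imaging.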
% is set by controls: 0 for no effect and ±100 for the full control effect; potency is the fitted concentration of half-maximal effect.

SMILES	activity, negative = inhibition [%]	Potency
COc1ccc(Br)cc1C1CC(=O)Nc2c1c(C)nn2-c1nc(C)cc(C)n1 (stereo not drawn)	-3.57	
CCCSC(=S)NC1CCS(=O)(=O)C1 (stereo not drawn)		11.2 µM (active)
CC(=O)c1ccc(NC(=O)Nc2ccc([N+](=O)[O-])cc2C)cc1	3.93	
COc1ccccc1CNC(=O)c1ccc(-n2c(C)cc3c2CCCC3)cc1	-1.18	
Cc1ccc(NC(=O)c2cc3cc(C)ccc3n2C)cc1	-0.488	
CCN(CC)C(=O)C1=C(C)N(Cc2ccc(C(C)(C)C)cc2)C(=O)C(CC(=O)NCc2cccc3ccccc23)C1 (stereo not drawn)		17.8 µM (active)
OCC1OC(n2cnc3c(N4CCCC4)ncnc32)C(O)C1O (stereo not drawn)		2.82 µM (active)
COc1ccc(CNC(=O)CCc2c(C)nn(-c3ccc(N4CCCC4)nn3)c2C)cc1	-14	
Cc1ccc(OCC(=O)OCc2cc(=O)n3nc(C4CC4)sc3n2)cc1C	4.88	
CC[C@@H](C)[C@@H]1CN([C@@H](C)CN2CCC[C@H]2CN2C(N)=NC[C@H]2C(C)C)C(=N)N1CCc1ccc(Cl)c(Cl)c1	7.15	
CSc1ccc(CCNC(=O)c2cc(C)nc3c2c(C)nn3-c2cccc(F)c2)cc1	-13.8	
CCN1CCN(c2nc(Nc3cccc(F)c3)nc(N)c2[N+](=O)[O-])CC1	0.701	
Cc1ccc(C)c(S(=O)(=O)N2CCN(CC(=O)Nc3ccc([N+](=O)[O-])cc3)CC2)c1		8.91 µM (active)
Cc1ccc(C)c(N2CCN(c3ccc4cc(S(=O)(=O)N5CCC(C)CC5)ccc4n3)CC2)c1	15.4	
Cc1ccc(S(=O)(=O)n2nc(-c3ccc(Cl)cc3)nc2NCc2ccccc2)cc1	-0.47	
COc1ccccc1CNC(=O)NCc1noc2ccc(C)cc12	1.22	
Cn1c(N)c(C(=O)COC(=O)/C=C/c2cccc(C(F)(F)F)c2)c(=O)n(C)c1=O	-3.63	
Cc1ccc(CSc2nc3cccnc3n2Cc2ccc(C(=O)NC3CC3)cc2)cc1	-1.14	
CS/C(=C\C(=O)c1ccco1)Nc1ccccc1Cl	-18.8	
CCOC(=O)Nc1ccc2c(c1)N(C(=O)CCN1CCN(CCO)CC1)c1ccccc1CC2	-2.31	
C[C@@H](CN1CCC[C@H]1CN1C(N)=NC[C@@H]1Cc1ccccc1)N1C[C@@H](Cc2ccccc2)N(CCCC2CCCC2)C1=N	4.53	
CCOc1ccccc1NC(=O)Cn1c(=O)n(Cc2ccccc2)c(=O)c2c(C)c(C(=O)N(C)C)sc21	-4.55	
Cc1ccc(C)n1NC(=O)c1ccc([N+](=O)[O-])cc1	-1.59	
CCOC(=O)c1cc(OC(=O)c2ccccc2Cl)n(-c2ccccc2)n1	-17.4	

SMILES	activity, negative = inhibition [%]	Potency
CCCN(CCC)CCNC(=O)Cn1cnc2sc(C)c(S(=O)(=O)N3CCC(C)CC3)c2c1=O	-11.1	
Cc1ccc2c(c1)N(C(=O)Nc1ccc(Br)cc1F)CCO2	1.64	
NC(=O)C1CCN(C(=O)COc2cccc3cccnc23)CC1	-2.64	
Cc1cccc(NC(=S)NCc2ccc3[nH]c4c(c3c2)CCCC4)c1		25.1 µM (active)
O=C(NCCCN1CCOCC1)c1cc(-c2ccccc2F)no1	-4.7	
O=C(Nc1ccccc1Cl)N1CCC(CN2CCCC2)CC1	-7.51	
Cc1ccc(NC(=O)CSc2nnc3[nH]c(=O)cc(C)n23)cc1Cl	-0.795	
Cc1cccc(NC(=O)C2CCN(C(=O)NC3CCCCC3)CC2)c1	1.28	
CC(C)CC[n+]1ccn(C2=C([O-])c3ccccc3C(=O)/C2=N\S(=O)(=O)c2ccccc2)c1		3.16 µM (active)
COc1ccc(C2=NC(c3ccncc3)=Nc3ccc(Br)cc3N2)cc1	-2.9	
Cn1c(=O)c2c(SCC(=O)NCC3CCCO3)nc(-c3ccccc3F)nc2n(C)c1=O (stereo not drawn)	-1.79	
Cc1ccc(NC(=O)CCNC(=O)c2ccc([N+](=O)[O-])cc2)cc1S(=O)(=O)N1CCOCC1	1.06	
COc1cc(Nc2nc3ccc(Cl)cc3n3cnnc23)cc(OC)c1OC	39.4	
CCCCN1C(=O)c2[nH]nc(-c3ccccc3O)c2C1c1cccc(OCc2ccccc2)c1 (stereo not drawn)		15.8 µM (active)
COC(=O)c1ccc(OC)c(Cn2c(=O)n(Cc3ccccc3)c(=O)c3c2c2cc(OC)ccc2n3C)c1	-1.14	
CSc1nc(=O)c2c(n1C)NC(=O)CC2c1ccccc1OC(C)C (stereo not drawn)	-2.01	
N=C1C(c2nc3ccccc3[nH]2)=C(O)CN1NC(=O)c1c[nH]c2ccccc12	8.9	
CCCCNC(=O)C1CCCN(c2nnc(C)c3c(C)n(-c4ccc(Cl)cc4)nc23)C1 (stereo not drawn)	-36.1	
CCNC(=O)c1cc2n(n1)CCCN(Cc1ccc(C)cc1)C2=O	-2.45	
O=C(Cc1cccs1)NCc1cccc(C(F)(F)F)c1	32.4	
CC(C)Oc1cc(F)ccc1-c1cc(C(=O)Nc2ccc(F)cc2)[nH]n1	6.2	
Cc1ccc(Cn2c(=O)n(CCCC(=O)NCc3ccccc3Cl)c(=O)c3ccccc32)cc1	3.91	
CCCn1ccc2c(OCC(=O)NCc3ccc(F)cc3)cccc2c1=O	-35.8	
Cc1nc2c(OCc3ccc(Cl)cc3Cl)cccn2c1N(C)CC1CC1		11.2 µM (active)

SMILES	activity, negative = inhibition [%]	Potency
Nc1c(Cl)cc(-c2csc(N3CCCC3c3nc4cc(Cl)c(Cl)cc4n3CCOCCO)n2)cc1Cl (stereo not drawn)	3.19	
COc1cc(OC)c(NC(=O)Cc2ccc(-n3c(C)nc4cccnc43)cc2)cc1Cl	0	
Cc1ccc(-n2nc(CO)c(C(=O)NCCc3ccccc3)n2)cc1	0	
COc1ccccc1CNC(=O)c1ccccc1NC(=O)c1nsc2ccccc12	-0.608	
Cc1ccc(S(=O)(=O)/N=C(\N)c2ccc(F)cc2)cc1	13.6	
N/C(=N\S(=O)(=O)c1cc(C(F)(F)F)cc(C(F)(F)F)c1)c1cccs1		12.6 µM (active)
CCCC(=O)Nc1ccc2oc(-c3ccc(O)c(Br)c3)nc2c1	0.0308	
O=C(NCCCN1CCOCC1)c1ccc2c(c1)N(Cc1cccc(F)c1)C(=O)c1ccccc1S2		11.2 µM (active)
COc1ccccc1NC(=O)CC(NCCN(C)C)C(=O)O (stereo not drawn)	15.1	
Cc1onc(NC(=O)c2ccc([N+](=O)[O-])o2)c1Br		11.2 µM (active)
CC(=O)N(CN1C(=O)C2CC=CCC2C1=O)c1cccc(Cl)c1 (stereo not drawn)	-19.6	
CCOC(=O)c1c(S(=O)(=O)NCC(=O)Nc2ccc(C)cc2)c(C)n(C)c1C	0.889	
CCOC(=O)c1cccc(NS(=O)(=O)c2cn(C)c(C)n2)c1	1.9	
CCCCCCC1(C)NC(c2ccc3c(c2)OCO3)=CC(c2ccccc2O)N1 (stereo not drawn)	-2.64	
COC(=O)c1nc(NC(=O)c2ccc(C(C)(C)C)cc2)n[nH]1	-3.02	
COc1cn(CC(=O)Nc2cccc(C)c2C)c(CN2CCCCC2)cc1=O	26.1	
CCCOc1ccccc1C1CC(=O)Nc2cc3c(cc21)OCO3 (stereo not drawn)		7.08 µM (active)
Fc1ccc2[nH]c3c(N4CCN(Cc5ccc6c(c5)OCO6)CC4)ncnc3c2c1		17.8 µM (active)
Cn1c(=O)n(C)c2cc(C(=O)Nc3ccc(Br)cc3)ccc21	-1.4	
Cc1ccc(-c2cnc(C3CC3)o2)cc1S(=O)(=O)Nc1cccc(C)c1C	-1.77	
Cc1ccc(C=O)c([B-](F)(F)F)c1	14.7	
C/C(=N\NC(=O)Cc1ccc(Cl)cc1)c1ccccn1		3.98 µM (active)
CCS(=O)(=O)N1CCc2cc(C(=O)N3CCN(c4ccccc4OC)CC3)ccc21	-25.2	
COc1ccc(OC)c(-n2nnc3c(sc4nc(C)c(Br)c(C)c43)c2=O)c1	1.82	

SMILES	activity, negative = inhibition [%]	Potency
Cc1nc2nc(SCC(=O)NC3CCC(C)CC3)nn2c(C)c1Cc1ccccc1Cl (stereo not drawn)	-30.1	
Cc1csc2nc(COC(=O)c3ccc(NC(=O)COc4ccccc4F)cc3)cc(=O)n12	-17.6	
CN(C)c1nc(=Nc2cccc(Cl)c2)ss1		0.282 µM (active)
Cc1ccc(C(=O)Nc2ccc(C(=O)O)cc2)cc1S(=O)(=O)Nc1ccccc1	-13.1	
Oc1ccc(Cl)cc1C1C=C(c2ccc3c(c2)OCO3)NC(c2ccc(F)c(Br)c2)N1 (stereo not drawn)		10 µM (active)
Cc1ccc(-c2nnc(SCc3ccccc3C)o2)cc1	-13.1	
O=C(Nc1ccc([N+](=O)[O-])cc1)c1cnn2c1NC(=C1CC1)C=C2C(F)F	5.24	
COc1ccc2c(C(=O)c3ccc(C)cc3)n(CCC(N)=O)[n+]([O-])c2c1	-22.6	
Cn1c(C(=O)Nc2cccc(C(F)(F)F)c2)cc2c(=O)n3ccccc3nc21	-8	
O=c1[nH]c2cc(Br)ccc2n2cccc12	3.58	
Cc1ccc2cccc([N+](=O)[O-])c2n1	-20.7	
COc1ccc(-c2onc(C)c2C)cc1S(=O)(=O)NCc1cccs1	-2.96	
COc1ccc(NC(=O)C2CCCN(S(=O)(=O)c3c(C)[nH]c(=O)[nH]c3=O)C2)c(OC)c1 (stereo not drawn)	-24.4	
CC(C)(C)c1ccc(C(=O)NCC(c2ccc(Cl)cc2)N2CCOCC2)cc1 (stereo not drawn)	-29.8	
CC(C)c1ccccc1OCC(O)CN(CC(O)COc1cccc2ccccc12)C(C)C (stereo not drawn)		15.8 µM (active)
COc1ccc(CCNC(=O)c2cnc3sc(N4CCCCCC4)nn3c2=O)cc1OC	-10.2	
Cc1nnc(N2CCCC(C(=O)NCCN(C)C)C2)c2nn(-c3ccccc3)c(C)c12 (stereo not drawn)	-6.54	
COc1cccc(-c2n[nH]c3c2C(c2cccc(O)c2)N(C)C3=O)c1 (stereo not drawn)	-2.1	
CN1C(=O)c2[nH]nc(-c3ccc(F)cc3)c2C1c1ccccn1 (stereo not drawn)	-0.168	
O=[N+]([O-])c1ccccc1SNc1ccccn1	-21.9	
Cc1ccc(Cn2c(CNC(=O)Cc3cccc(C)c3)nc3cccnc32)cc1		inactive
